This excerpt belongs to a sample that is enriched for hits.
miR-122 inh – miR-122 suppressors via Renilla sensor increase, primary screen, cell-based, Huh7 psiCHECK-miR122, Renilla luciferase, single point; 48 h; activation, % at 12.5 µM; 0.14% of 340,000 active;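 active = mean activation of 30% or more, with every replicate also reaching 30%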;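 also: 0% = median of neutral control wells and 100% = median of positive control wells; higher luciferase signal means stronger suppression of miR-122 activity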
* marks the source's active call; other numbers are inactive results.

SMILES	miR-122 inh
C[C@@H]1CN([C@H](C)CO)C(=O)c2cc(C#Cc3cccc(F)c3)cnc2O[C@@H]1CN(C)CC1CCOCC1	0
C[C@@H]1CN([C@@H](C)CO)C(=O)c2cc(C#C[C@@H](C)O)cnc2O[C@H]1CN(C)Cc1cncnc1	7
C[C@@H]1CN([C@H](C)CO)S(=O)(=O)c2ccc(C3=CCCCC3)cc2O[C@@H]1CN(C)C(=O)Nc1ccc2c(c1)OCO2	32*
CCCN(C)C[C@@H]1Oc2cc(C#CC(C)C)ccc2S(=O)(=O)N([C@@H](C)CO)C[C@H]1C	5
COCC(=O)N(C)C[C@@H]1Oc2cc(-c3ccccc3)ccc2S(=O)(=O)N([C@@H](C)CO)C[C@H]1C	5
COCC(=O)N(C)C[C@@H]1Oc2cc(-c3ccccc3)ccc2S(=O)(=O)N([C@@H](C)CO)C[C@@H]1C	3
C[C@H]1CN([C@@H](C)CO)S(=O)(=O)c2ccc(Br)cc2O[C@@H]1CN(C)S(C)(=O)=O	-8
O=C(NC1CCCC1)C(c1ccccc1)N(Cc1ccc2c(c1)OCO2)C(=O)Cc1cccs1 (stereo not drawn)	-90
CO[C@H]1CN(C)C(=O)c2ccc(NS(=O)(=O)c3ccc(C)cc3)cc2OC[C@H](C)N(C)C[C@H]1C	5
COCC(=O)Nc1ccc2c(c1)OC[C@@H](C)N(C(C)=O)C[C@H](C)[C@H](OC)CN(C)C2=O	-4
C/C=C/c1ccc2c(c1)O[C@H](CN(C)C(=O)c1ccc3c(c1)OCO3)[C@@H](C)CN([C@@H](C)CO)S2(=O)=O	-14
C[C@H]1CN([C@@H](C)CO)S(=O)(=O)c2ccc(C#CC3CC3)cc2O[C@@H]1CN(C)Cc1ccccn1	-66
COc1cccc(-c2cnc3c(c2)C(=O)N([C@H](C)CO)C[C@H](C)[C@H](CN(C)S(=O)(=O)c2ccc(F)cc2)O3)c1	-16
C[C@H](CO)N1C[C@H](C)[C@H](CN(C)Cc2ccc(C(=O)O)cc2)Oc2ncc(-c3ccc(F)cc3)cc2C1=O	-22
C[C@@H]1CN([C@@H](C)CO)C(=O)c2cc(C#CC3(O)CCCC3)cnc2O[C@@H]1CN(C)Cc1ccncc1	-2
CCCC#Cc1ccc2c(c1)O[C@@H](CN(C)S(C)(=O)=O)[C@@H](C)CN([C@H](C)CO)S2(=O)=O	9
C[C@@H]1CN([C@@H](C)CO)S(=O)(=O)c2ccc(C#Cc3cccc(F)c3)cc2O[C@@H]1CN(C)C(=O)CN1CCOCC1	-3
C[C@H](CO)N1C[C@H](C)[C@H](CN(C)S(=O)(=O)c2cccc(F)c2)Oc2ncc(-c3ccc(F)cc3)cc2C1=O	6
C[C@@H]1CN([C@@H](C)CO)C(=O)c2cc(-c3cccc(C(=O)N(C)C)c3)cnc2O[C@@H]1CN(C)S(=O)(=O)c1ccc(F)cc1	2
C[C@@H]1CN([C@@H](C)CO)C(=O)c2cccc(NC(=O)C3CCCCC3)c2O[C@@H]1CN(C)Cc1ccc(C(=O)Nc2ccccc2N)cc1	-166
COCC(=O)N(C)C[C@H]1Oc2cc(-c3ccccc3F)ccc2S(=O)(=O)N([C@@H](C)CO)C[C@H]1C	55*
C[C@@H]1CN([C@@H](C)CO)C(=O)c2cc(-c3cccc(C#N)c3)cnc2O[C@@H]1CN(C)Cc1ccccc1	3
Cc1cc(NS(=O)(=O)c2ccc(NC(=O)C(CC(C)C)N3C(=O)c4ccccc4C3=O)cc2)nc(C)n1 (stereo not drawn)	35*
COc1ccc(NS(=O)(=O)c2cc(OC)ccc2OC)cc1	-130
C[C@H](CO)N1C[C@H](C)[C@H](CN(C)S(C)(=O)=O)Oc2cc(Br)ccc2S1(=O)=O	-4
SMILES	miR-122 inh
COc1cccc(-c2ccc3c(c2)O[C@H](CN(C)C(C)=O)[C@@H](C)CN([C@H](C)CO)S3(=O)=O)c1	5
COc1ccc(-c2ccc3c(c2)O[C@H](CN(C)C(=O)c2ccccc2F)[C@H](C)CN([C@H](C)CO)S3(=O)=O)cc1	4
C[C@@H]1CN([C@H](C)CO)C(=O)c2cc(-c3cccnc3)cnc2O[C@H]1CN(C)Cc1ccc(Oc2ccccc2)cc1	0
COc1ccc(CN(C)C[C@@H]2Oc3c(NC(=O)C4CCCCC4)cccc3C(=O)N([C@H](C)CO)C[C@H]2C)cc1	-98
COc1ccc(CN(C)C[C@H]2Oc3c(NC(=O)NC4CCCCC4)cccc3C(=O)N([C@H](C)CO)C[C@@H]2C)cc1	-255
CCCCCCOc1ccc(/C(C)=N/NC2=NCCN2)cc1	65*
C[C@H](CO)N1C[C@H](C)[C@H](CN(C)C(=O)Nc2ccc(F)cc2)Oc2ncc(-c3cccnc3)cc2C1=O	6
C[C@H](O)C#Cc1ccc2c(c1)O[C@@H](CN(C)CC1CCOCC1)[C@H](C)CN([C@@H](C)CO)S2(=O)=O	-20
C[C@@H]1CN([C@@H](C)CO)S(=O)(=O)c2ccc(C#C[C@@H](C)O)cc2O[C@@H]1CN(C)C(=O)c1ccncc1	13
C[C@H](CO)N1C[C@H](C)[C@H](CN(C)C(=O)c2cccnc2)Oc2ncc(Br)cc2C1=O	2
COC(=O)c1c(N)nc(C)n1-c1ccc(OC)cc1	34*
Cc1ccc(S(=O)(=O)N/N=C/c2ccc(OCC(=O)Nc3ccccc3Cl)cc2)cc1	-219
COc1ccc(-c2cnc3c(c2)C(=O)N([C@@H](C)CO)C[C@@H](C)[C@@H](CN(C)C(=O)Cc2ccccc2)O3)cc1	-7
C[C@H](CO)N1C[C@H](C)[C@@H](CN(C)C(=O)Cc2ccccc2)Oc2ncc(C#CC3(O)CCCC3)cc2C1=O	-4
C[C@H](CO)N1C[C@H](C)[C@H](CN(C)C(=O)NC2CCCCC2)Oc2ncc(-c3ccccc3F)cc2C1=O	3
C[C@H](CO)N1C[C@H](C)[C@H](CN(C)Cc2ccccn2)Oc2cc(-c3cccc(C#N)c3)ccc2S1(=O)=O	8
C[C@H]1CN([C@@H](C)CO)C(=O)c2cc(C#Cc3cccc(F)c3)cnc2O[C@@H]1CN(C)CC1CCOCC1	4
C[C@H]1CN([C@@H](C)CO)S(=O)(=O)c2ccc(C#Cc3ccccc3)cc2O[C@@H]1CN(C)S(=O)(=O)c1ccccc1F	-33
COCC(=O)Nc1ccc2c(c1)C(=O)N(C)[C@@H]1CC[C@@H](CC(=O)NC3Cc4ccccc4C3)O[C@@H]1CO2	37*
CCCC(=O)Nc1ccc2c(c1)OC[C@H](C)N(C(C)=O)C[C@H](C)[C@H](OC)CN(C)C2=O	2
COc1ccccc1N(CC(=O)N1CCCCC1C)S(=O)(=O)c1ccc(Cl)cc1 (stereo not drawn)	-128
CN(C)CCNc1nc2sc3c(c2c(=O)n1CCc1ccccc1)CCCCC3	32*
CN(C)CCNc1ncnc2c1sc1nc(-c3ccccc3)c3c(c12)CCCC3	35*
COc1ccc(-c2ccc(C#N)c(OC(=O)c3c(Cl)cccc3Cl)n2)cc1	32*
CCCN(C)C[C@@H]1Oc2ncc(C#CC3CCCCC3)cc2C(=O)N([C@@H](C)CO)C[C@H]1C	2
C[C@H]1CN([C@@H](C)CO)C(=O)c2cc(C#Cc3ccccn3)cnc2O[C@H]1CN(C)C(=O)c1cnccn1	-2
C[C@@H]1CN([C@@H](C)CO)C(=O)c2cc(-c3ccc(F)cc3)cnc2O[C@@H]1CN(C)C(=O)c1cccnc1	3
C[C@H]1CN([C@@H](C)CO)C(=O)c2cc(/C=C/c3ccccc3)cnc2O[C@H]1CN(C)S(=O)(=O)c1ccc(F)cc1	17
COCC#Cc1ccc2c(c1)O[C@@H](CN(C)C(C)=O)[C@@H](C)CN([C@@H](C)CO)S2(=O)=O	9
